Among the data in PubChem BioAssay (NCATS) are Potency values, retold here.

Inconclusive results are not listed. Entries that show only a call come without a potency. Active and inactive are the calls of the source. Calls come from the whole dose curve; as a rule, active = well fitted inhibition curve with a large enough effect; inconclusive = small, poorly fitted or top-dose-only effect; inactive = flat fitted curve, though single readings scatter.

This assay has as its system Zika virus NS2B-NS3 protease. Nature of the assay: Primary screen GU AMC qHTS for Zika virus inhibitors (AID 1347154). Note: nearly all actives have a fitted effect of over 70% in size. Conditions: Zika NS2B-NS3 unlinked protease, AMC fluorogenic substrate; series mostly up to 54.1 µM. The method in brief:
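Fluorogenic AMC-substrate cleavage by noncovalent NS2B-NS3 protease complex (25 nM, pH 8.0 Tris buffer with Tween 20) followed for 15 minutes at room temperature (~20% conversion). Percent inhibition from ex340/em450 signal change, fitted by 4-parameter Hill equation.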
In general terms: In qHTS, concentration-response curves come from the screen itself.
With `CC(=O)N[C@@H](Cc1ccc(O)cc1)C(=O)O`, the Potency entry was “inactive”.

For the compound `Nc1c2c(nc3c1CCC3)CCCC2`, the Potency result was “inactive”.

On to `C/C=C1\[C@H]2C=C(C)C[C@]1(N)c1ccc(=O)[nH]c1C2`, for which the Potency entry is “inactive”.

In the case of `O=C(NCC(O)CO)c1c(I)c(C(=O)NCC(O)CO)c(I)c(N(CCO)C(=O)CO)c1I` (configuration not stated), the Potency entry is “inactive”.

For the compound `CC(CN(C)C)C(C)(O)Cc1ccc(Cl)cc1` (configuration not stated), the Potency entry was “inactive”.

Regarding `CC(C)(C)C(=O)OCOC(=O)[C@@H]1N2C(=O)[C@@H](NC(=O)[C@H](N)c3ccccc3)[C@H]2SC1(C)C`, the Potency entry was “inactive”.

For `COCC(=O)Nc1c(I)c(C(=O)NCC(O)CO)c(I)c(C(=O)N(C)CC(O)CO)c1I` (configuration not stated), the Potency entry is “inactive”.

Take `CC(=O)OC[C@H]1O[C@@](COC(C)=O)(O[C@H]2O[C@H](COC(C)=O)[C@@H](OC(C)=O)[C@H](OC(C)=O)[C@H]2OC(C)=O)[C@@H](OC(C)=O)[C@@H]1OC(C)=O`: the Potency entry is “inactive”.

Regarding `O=C(O)CCC(=O)O`, the Potency entry is “inactive”.

For the compound `C[N+](C)(C)CC[N+]1(C)Cc2c(Cl)c(Cl)c(Cl)c(Cl)c2C1`, the Potency entry was “inactive”.

Consider `Cc1cc(O)cc(C)c1Cl`, for which the Potency entry is “inactive”.

In the case of `Cc1ccc2c(c1)c1c3n2CCNC3CCC1` (configuration not stated), the Potency result is “inactive”.

Regarding `CC(C(=O)O)c1ccc2c(c1)Cc1cccnc1O2` (configuration not stated), the Potency result was “inactive”.

As for `CCOC(=O)OC(C)OC(=O)[C@@H]1N2C(=O)[C@@H](NC(=O)[C@H](N)c3ccccc3)[C@H]2SC1(C)C` (some centres not stated), the Potency result was “inactive”.

With `NS(=O)(=O)c1cc(C2(O)NC(=O)c3ccccc32)ccc1Cl` (configuration not stated), the Potency result is “inactive”.

As to `COc1ccc(C(=O)N2CCN(CC(=O)N3CCOCC3)CC2)cc1`, the Potency entry was “inactive”.

On to `CCN(CC)S(=O)(=O)c1ccc(C(=O)O)cc1`, for which the Potency entry was “inactive”.
